# Experimental data published in PubChem BioAssay (NCI).
# About 79,000 compounds went through this panel and 15% of them were active in at least one assay; those are over-represented in the sample as a whole. Active and inactive are the calls of the source. Rule as the data show it: active = growth inhibition above about 70%; inactive = the rest.
# Experiment: NCI Yeast Anticancer Drug Screen. Data for the mgt1 strain (AID 153)
# Details: S. cerevisiae mgt1 mutant growth inhibition, active compounds read high
# Method: Growth inhibition of yeast strains with defined genetic alterations is measured as a screen for potential anti-cancer activity. Selected strains with alterations in DNA damage repair or cell cycle control were exposed to compounds and growth inhibition was measured relative to vehicle treated controls. The strain used in this assay is mgt1
Compound,growth inhibition (at 1.2 µM),growth inhibition (at 3.7 µM),growth inhibition (at 11.0 µM),growth inhibition (at 33.0 µM),growth inhibition (at 100.0 µM)
CCOC(=O)[C@H]1Nc2ccc(OC)cc2C2c3ccccc3CC21 (stereo not given in full),-40% (inactive),-46% (inactive),-46% (inactive),28% (inactive),83% (active)
Cc1cccc2c1nc1ccc(Cl)cc1[n+]2C,0% (inactive),7% (inactive),59% (inactive),98% (active),98% (active)
O=[N+]([O-])c1ccc2c(c1)/C(=N/N=C1c3ccccc3Cc3ccccc31)c1cc([N+](=O)[O-])cc([N+](=O)[O-])c1-2,16% (inactive),74% (active),99% (active),98% (active),93% (active)
Cc1cccc(/C=N/NC(=S)N2CCCC2)n1,-13% (inactive),-14% (inactive),18% (inactive),94% (active),96% (active)
Cn1c(-c2ccc(/C=N\N3CCN(/N=C/c4ccc(-c5c[n+]6ccccc6n5C)cc4)CC3)cc2)c[n+]2ccccc12,-30% (inactive),-10% (inactive),-27% (inactive),38% (inactive),91% (active)
COc1ccc(C/C=N/Nc2ccc([N+](=O)[O-])cc2)cc1OC,2% (inactive),12% (inactive),9% (inactive),4% (inactive),23% (inactive)
CCCCOC(=O)Nc1ccc(C)c(NC(=O)OCCCC)c1,-9% (inactive),-8% (inactive),-4% (inactive),8% (inactive),18% (inactive)
S=c1sc2c(s1)SCCS2,-2% (inactive),-1% (inactive),18% (inactive),-14% (inactive),5% (inactive)
